“And” between values parts separate entries of the source, which are not always exact repeats. Identical values can stand only once. Counter-ions that a name gives are not always drawn. The campaign covered roughly 5,800 compounds. About 620 (11%) showed activity. Only a selection was taken, and actives are over-represented in it overall. A number with no mark means an inactive call.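 How the source made its calls: active = score above a cut-off or among the top three wells of a plate; in these data no inactive exceeds 0.85.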
System: primary human hepatic stellate cells (donor 1)
Assay: scaled lipid accumulation score (0 = DMSO-like, 1 = nortriptyline-like); higher = stronger HSC inactivation (lipid re-accumulation), active = hit call of the paper
Conditions: 48 h
[1] = library stock concentration: 10 mM
[2] = library stock concentration: 3.33 mM
[3] = library stock concentration: 1 mM
[4] = library stock concentration: 80 uM
[5] = library stock concentration: 400 uM
[6] = library stock concentration: 2 mM

`CC(N)(Cc1ccc(O)cc1)C(=O)O` (racemic) [DL-alpha-Methyl-p-tyrosine] was tested, and the “scaled lipid accumulation score” value [1] was 0.213.

For `CC(Cc1ccccc1)(NC(=O)CN)c1ccccc1` (stereo not given) [Remacemide hydrochloride], the “scaled lipid accumulation score” value [1] was 0.479.

`CC(Cc1ccccc1)(NC(=O)CN)c1ccccc1` (racemic) was tested, and the “scaled lipid accumulation score” value [1] was 0.922 (active).

`COc1ccc(-c2cc(=O)c3c(O)c(OC)c(OC)cc3o2)cc1O` [Eupatorin] was tested, and the “scaled lipid accumulation score” value [1] was 0.725.

`CC(C)Cn1c(=O)n(C)c(=O)c2nc[nH]c21` [Isobutylmethylxanthine] was tested, and the “scaled lipid accumulation score” value (library stock concentration: 9 mM) was ≤ 0.

For `O=C[C@H](O)[C@@H](O)[C@H](O)CO` [Xylose], the “scaled lipid accumulation score” value [2] was ≤ 0 and the “scaled lipid accumulation score” value [1] was 0.028.

With `CN1CCN(C2=Nc3ccccc3Oc3ccc(Cl)cc32)CC1` [Loxapine succinate] the “scaled lipid accumulation score” value was 0.3, the “scaled lipid accumulation score” value (library stock concentration: 4.5 mM) was 0.253 and the “scaled lipid accumulation score” value [1] was 0.708 and 0.486.

`CN1CCN(C2=Nc3ccccc3Oc3ccc(Cl)cc32)CC1` was tested, and the “scaled lipid accumulation score” value [1] was 0.608.

In the case of `CN1CC2c3ccccc3Oc3ccc(Cl)cc3C2C1` (stereo not given) [Asenapine], the “scaled lipid accumulation score” value [2] is reported as 0.156 and the “scaled lipid accumulation score” value [1] is reported as 0.752.

For `CN1CC2c3ccccc3Oc3ccc(Cl)cc3C2C1` (stereo not given) [Asenapine maleate], the “scaled lipid accumulation score” value [1] was 0.772.

`CN1CCN(C2=Nc3ccccc3Oc3ccc(Cl)cc32)CC1` [Loxapine Succinate] was tested, and the “scaled lipid accumulation score” value [2] was ≤ 0 and the “scaled lipid accumulation score” value [1] was 0.493.

For `CN1CCN(C2=Cc3ccccc3Oc3ccc(Cl)cc32)CC1.O=C(O)/C=C/C(=O)O`, the “scaled lipid accumulation score” value [1] was 1.01 (active).

In the case of `CNc1nc(Nc2cnn(C3CCN(C4COC4)CC3F)c2Cl)ncc1C(F)(F)F` (stereo not given), the “scaled lipid accumulation score” value [2] is reported as ≤ -0.009 and the “scaled lipid accumulation score” value [1] is reported as ≤ 0.

For `CCCCC(C)(O)CC=CC1C(O)CC(=O)C1CCCCCCC(=O)OC` (stereo not given) [8-iso Misoprostol], the “scaled lipid accumulation score” value [3] was ≤ 0.

With `CN1CCN(c2nc3cc(C(F)(F)F)ccc3n3cccc23)CC1.O=C(O)/C=C\C(=O)O` [listing 1 of 2 here] the “scaled lipid accumulation score” value [1] was 0.974 (active).

`CN1CCN(c2nc3cc(C(F)(F)F)ccc3n3cccc23)CC1.O=C(O)/C=C\C(=O)O` [listing 2 of 2 here] was tested, and the “scaled lipid accumulation score” value [1] was 1.15 (active).

For `CCc1cncnc1N1CCN(Cc2nc3ccc(C(F)(F)F)cc3[nH]2)CC1`, the “scaled lipid accumulation score” value [4] was ≤ 0, the “scaled lipid accumulation score” value [5] was ≤ 0 and the “scaled lipid accumulation score” value [6] was ≤ 0. For the same compound, the “scaled lipid accumulation score” value [2] was ≤ 0 and the “scaled lipid accumulation score” value [1] was 0.077 and 0.419 and ≤ 0.

For `CCCCC/C=C\C[C@@H](O)/C=C/c1cccc(C[C@@H](O)CCCCO)n1`, the “scaled lipid accumulation score” value (library stock concentration: 100 uM) was ≤ -0.021.

With `CCNC(=O)CCC/C=C\C[C@@H]1[C@@H](CC[C@@H](O)CCc2ccccc2)[C@H](O)C[C@@H]1O` [Latanoprost ethyl amide] the “scaled lipid accumulation score” value [3] was ≤ 0.

In the case of `O=C1NCCc2[nH]c(-c3ccnc(-c4cnc5ccccc5c4)c3)cc21` [MK-2 Inhibitor III], the “scaled lipid accumulation score” value [2] is reported as ≤ 0.

In the case of `C=C[C@H]1CN2CC[C@H]1C[C@H]2[C@H](O)c1ccnc2ccc(OC)cc12` [Quinine], the “scaled lipid accumulation score” value (library stock concentration: 6.2 mM) is reported as 0.205.

In the case of `C=C[C@H]1CN2CC[C@H]1C[C@H]2[C@H](O)c1ccnc2ccc(OC)cc12` [Quinine HCl Dihydrate], the “scaled lipid accumulation score” value [2] is reported as 0.077 and the “scaled lipid accumulation score” value [1] is reported as 0.31.

In the case of `C=C[C@H]1CN2CC[C@H]1C[C@H]2[C@H](O)c1ccnc2ccc(OC)cc12` [Quinine sulfate], the “scaled lipid accumulation score” value (library stock concentration: 4.7 mM) is reported as 0.308 and the “scaled lipid accumulation score” value [1] is reported as ≤ 0 and 0.364.

`CC(C)[C@H](N)C(=O)OCC(CO)OCn1cnc2c(=O)nc(N)[nH]c21` (stereo not given in full) was tested, and the “scaled lipid accumulation score” value [1] was 0.228.

For `CCCCCCC[C@H](O)/C=C/[C@H]1[C@H](O)CC(=O)[C@@H]1C/C=C\CCCC(=O)O` [20-ethyl Prostaglandin E2], the “scaled lipid accumulation score” value [3] was ≤ 0.

`CC(CCCO)C1CCC2C3C(O)CC4CC(=O)CCC4(C)C3CC(O)C12C` (stereo not given) [3-keto Petromyzonol] was tested, and the “scaled lipid accumulation score” value [3] was ≤ 0.

`CC/C(=C(\c1ccccc1)c1ccc(OCCN(C)C)cc1)c1ccccc1` [Tamoxifen Citrate] was tested, and the “scaled lipid accumulation score” value [2] was 0.368 and the “scaled lipid accumulation score” value [1] was 0.579.

`CN(C)CCOC(=O)COc1ccc(Cl)cc1` [Centrophenoxine hydrochloride] was tested, and the “scaled lipid accumulation score” value [1] was 0.032.

`CN(C)CCOc1ccc(/C(=C(/CCCl)c2ccccc2)c2ccccc2)cc1` [Toremifene Citrate] was tested, and the “scaled lipid accumulation score” value [2] was 0.112.

For `OCCOc1ccc(/C(=C(/CCCl)c2ccccc2)c2ccccc2)cc1` [Ospemifene], the “scaled lipid accumulation score” value [2] was 0.069 and the “scaled lipid accumulation score” value [1] was 0.171.

In the case of `CN(C)CCOc1ccc(/C(=C(/CCCl)c2ccccc2)c2ccccc2)cc1`, the “scaled lipid accumulation score” value [1] is reported as ≤ 0.

In the case of `CC/C(=C(\c1ccccc1)c1ccc(OCCN(C)C)cc1)c1ccccc1` [Tamoxifen], the “scaled lipid accumulation score” value [1] is reported as 0.674 and 0.394 and the “scaled lipid accumulation score” value (library stock concentration: 13.5 mM) is reported as 0.777.

For `CN(C)CCOc1ccc(/C(=C(/CCCl)c2ccccc2)c2ccccc2)cc1.O=C(O)CC(O)(CC(=O)O)C(=O)O`, the “scaled lipid accumulation score” value [1] was 0.946 (active).

In the case of `CN(C)CCOC(=O)COc1ccc(Cl)cc1` [Meclofenoxate hydrochloride], the “scaled lipid accumulation score” value is reported as ≤ 0 and the “scaled lipid accumulation score” value [1] is reported as ≤ -0.027.

With `CN(C)CCOc1ccc(C(=C(CCCl)c2ccccc2)c2ccccc2)cc1.O=C(O)CC(O)(CC(=O)O)C(=O)O` [Toremifene Citrate] the “scaled lipid accumulation score” value [1] was 1.23 (active).

`CN(C)CCOC(=O)COc1ccc(Cl)cc1` [Meclofenoxate (Centrophenoxine) HCl] was tested, and the “scaled lipid accumulation score” value [2] was ≤ 0 and the “scaled lipid accumulation score” value [1] was 0.043.

With `CC/C(=C(\c1ccccc1)c1ccc(OCCN(C)C)cc1)c1ccccc1` [Tamoxifen citrate] the “scaled lipid accumulation score” value was 0.372, the “scaled lipid accumulation score” value (library stock concentration: 3.5 mM) was 0.611 and the “scaled lipid accumulation score” value (library stock concentration: 5.4 mM) was 0.421. The “scaled lipid accumulation score” value [1] was 0.253 and 0.681 and 0.432.

In the case of `CN(C)CCOc1ccc(/C(=C(/CCCl)c2ccccc2)c2ccccc2)cc1` [Toremifene], the “scaled lipid accumulation score” value (library stock concentration: 4.9 mM) is reported as 0.264.

For `O=C(O)CSCC(=O)NC1CCSC1=O` (stereo not given), the “scaled lipid accumulation score” value [1] was ≤ 0.

In the case of `O=C(O)CSCC(=O)NC1CCSC1=O` (stereo not given) [Erdosteine], the “scaled lipid accumulation score” value [2] is reported as ≤ 0 and the “scaled lipid accumulation score” value [1] is reported as ≤ 0.

For `CC(C)OC(=O)CCC/C=C/C[C@@H]1[C@@H](/C=C/[C@H](O)CCc2ccccc2)[C@H](O)C[C@@H]1O`, the “scaled lipid accumulation score” value [3] was ≤ 0.

`C1CNCCN1` [Piperazine] was tested, and the “scaled lipid accumulation score” value [1] was ≤ 0 and the “scaled lipid accumulation score” value (library stock concentration: 23.2 mM) was 0.066.

For `O=C(O)CCCCC(CCSCc1ccccc1)SCc1ccccc1` (stereo not given), the “scaled lipid accumulation score” value [2] was ≤ 0 and the “scaled lipid accumulation score” value [1] was ≤ 0.

In the case of `CCCC[C@@H](C=O)NC(=O)[C@H](CC(C)C)NC(=O)[C@H](CC(C)C)NC(C)=O`, the “scaled lipid accumulation score” value (library stock concentration: 13 mM) is reported as 0.811.

`CC(C)c1ccc(NC(=O)Cn2cnc3c2c(=O)n(C)c(=O)n3C)cc1` was tested, and the “scaled lipid accumulation score” value [2] was ≤ 0 and the “scaled lipid accumulation score” value [1] was ≤ 0.

In the case of `CCCCC/C=C\C/C=C\CCCCCCCC(=O)OCC` [Linoleic Acid ethyl ester], the “scaled lipid accumulation score” value [3] is reported as ≤ 0.

`COc1ccc(Nc2nccc(NCCO)n2)cc1` [Cardiogenol C (hydrochloride)] was tested, and the “scaled lipid accumulation score” value [3] was ≤ 0.

In the case of `OCCCNc1cc(-c2ccnc(Nc3cccc(Cl)c3)n2)ccn1` [listing 1 of 2 here], the “scaled lipid accumulation score” value [1] is reported as 0.957 (active).

In the case of `COc1ccc(Nc2nccc(NCCO)n2)cc1` [Cardiogenol C hydrochloride], the “scaled lipid accumulation score” value [1] is reported as ≤ 0.

`OCCCNc1cc(-c2ccnc(Nc3cccc(Cl)c3)n2)ccn1` [listing 2 of 2 here] was tested, and the “scaled lipid accumulation score” value [4] was 0.137, the “scaled lipid accumulation score” value [5] was 0.324 and the “scaled lipid accumulation score” value [6] was 0.587.

`C[C@@]1(c2cc(-c3cncnc3)c(F)cc2F)CCSC(N)=N1` was tested, and the “scaled lipid accumulation score” value [2] was ≤ 0 and the “scaled lipid accumulation score” value [1] was ≤ 0.

In the case of `CCCCCCCCCCC/C=C\C/C=C\CCCC(=O)O` [Eicosa-5,8-dienoic acid (20:2 n-12)], the “scaled lipid accumulation score” value [3] is reported as ≤ -0.021.

`COc1cc(C(C)=O)ccc1OCCCN1CCC(c2noc3cc(F)ccc23)CC1` was tested, and the “scaled lipid accumulation score” value [1] was 0.933 (active).

`COc1cc(C(C)=O)ccc1OCCCN1CCC(c2noc3cc(F)ccc23)CC1` [Iloperidone] was tested, and the “scaled lipid accumulation score” value [2] was 0.045 and the “scaled lipid accumulation score” value [1] was 0.477.

In the case of `Cc1nc2n(c(=O)c1CCN1CCC(c3noc4cc(F)ccc34)CC1)CCCC2O` (stereo not given) [Paliperidone], the “scaled lipid accumulation score” value [1] is reported as 0.223.

For `C[Se]CC[C@H](N)C(=O)O`, the “scaled lipid accumulation score” value [1] was ≤ 0.

For `COc1ccc(N(C(=O)Nc2c(C)cccc2C)c2cc(Nc3ccc(N4CCN(C)CC4)cc3)ncn2)c(OC)c1`, the “scaled lipid accumulation score” value [4] was ≤ -0.016, the “scaled lipid accumulation score” value [5] was 0.184 and the “scaled lipid accumulation score” value [6] was 0.849.

For `Cc1ccc(-c2ccc3c(ccc4sc5c(c43)NC[C@@H](C)NC5=O)n2)cn1` [listing 1 of 2 here], the “scaled lipid accumulation score” value [1] was 1.28 (active).

`Cc1ccc(-c2ccc3c(ccc4sc5c(c43)NC[C@@H](C)NC5=O)n2)cn1` [listing 2 of 2 here] was tested, and the “scaled lipid accumulation score” value [4] was ≤ -0.001, the “scaled lipid accumulation score” value [5] was ≤ -0.001 and the “scaled lipid accumulation score” value [6] was 0.744.

`CN(C)CC(c1ccc(O)cc1)C1(O)CCCCC1` (stereo not given) was tested, and the “scaled lipid accumulation score” value [1] was ≤ 0.

`CN(C)CC(c1ccc(O)cc1)C1(O)CCCCC1` (stereo not given) [Desvenlafaxine] was tested, and the “scaled lipid accumulation score” value [2] was ≤ 0 and the “scaled lipid accumulation score” value [1] was ≤ -0.001.

With `CN(C)CC(c1ccc(O)cc1)C1(O)CCCCC1` (stereo not given) [Desvenlafaxine Succinate] the “scaled lipid accumulation score” value [2] was ≤ 0 and the “scaled lipid accumulation score” value [1] was ≤ -0.001.

For `Cc1ccc(NC(=O)C(C)C)cc1C1CCN(Cc2ccc(Oc3ccc(F)c(F)c3)cc2)CC1.Cl`, the “scaled lipid accumulation score” value [1] was 1.29 (active).

With `CC(=O)c1ccc(N2CCOCC2)cc1O` [DNA-PK Inhibitor III] the “scaled lipid accumulation score” value [2] was ≤ 0.

For `N[C@@H](CCC(=O)N[C@@H](CSN=O)C(=O)NCC(=O)O)C(=O)O` [S-Nitrosoglutathione], the “scaled lipid accumulation score” value [1] was ≤ -0.032.

For `Cc1cc2nc3c(=O)[nH]c(=O)nc-3n(CC(O)C(O)C(O)COP(=O)(O)O)c2cc1C` (stereo not given), the “scaled lipid accumulation score” value [1] was ≤ 0.

With `COC(=O)C1=C(C)NC(C)=C(C(=O)OC2CCCN(Cc3ccccc3)C2)C1c1cccc([N+](=O)[O-])c1` (stereo not given) [Benidipine HCl] the “scaled lipid accumulation score” value [2] was 0.027 and the “scaled lipid accumulation score” value [1] was 0.476.

With `COC(=O)C1=C(C)NC(C)=C(C(=O)OC2CCCN(Cc3ccccc3)C2)C1c1cccc([N+](=O)[O-])c1` (stereo not given) the “scaled lipid accumulation score” value [1] was 0.032.

In the case of `CC1=C(C(=O)OC2CCCCC2)C(c2ccc([N+](=O)[O-])cc2)C2=C(CC(C)(C)CC2=O)N1` (stereo not given) [listing 1 of 2 here], the “scaled lipid accumulation score” value [1] is reported as 0.997 (active).

In the case of `CC1=C(C(=O)OC2CCCCC2)C(c2ccc([N+](=O)[O-])cc2)C2=C(CC(C)(C)CC2=O)N1` (stereo not given) [listing 2 of 2 here], the “scaled lipid accumulation score” value [2] is reported as 0.763.

From the supplement of paper PMC9135407
